The structures appear in SMILES notation. Hit rate of the full screen: of about 360,000 compounds, about 9,100 (2.5%) were called active. Roughly 4% stayed inconclusive and do not appear here. This is one part of a sample in which actives are shown more often than they occur. A number with no mark means an inactive call. Cut-off read from the data, not from the text of the source: active = max response below about -50%; inconclusive = no clear call, values can overlap the other calls; inactive = above that.
% is set by controls: 0 for no effect and ±100 for the full control effect.

Chain of D(3) dopamine receptor (Homo sapiens) (P35462 whole entry, looked up): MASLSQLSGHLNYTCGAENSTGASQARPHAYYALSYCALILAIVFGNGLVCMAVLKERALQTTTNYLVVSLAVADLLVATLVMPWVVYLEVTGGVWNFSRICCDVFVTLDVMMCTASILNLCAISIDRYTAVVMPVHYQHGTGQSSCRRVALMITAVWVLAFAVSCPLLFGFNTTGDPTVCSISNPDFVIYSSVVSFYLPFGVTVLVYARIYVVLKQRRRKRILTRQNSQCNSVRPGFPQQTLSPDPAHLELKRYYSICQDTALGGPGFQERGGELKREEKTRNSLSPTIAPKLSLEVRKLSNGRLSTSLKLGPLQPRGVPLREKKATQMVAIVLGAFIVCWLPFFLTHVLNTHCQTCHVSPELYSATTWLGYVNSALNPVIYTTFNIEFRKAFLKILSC

The target of this assay is D(3) dopamine receptor (Homo sapiens) (UniProt P35462). As to the kind of experiment: qHTS of D3 Dopamine Receptor Antagonist: qHTS. Particulars: D3R cells, DiscoveRx beta-arrestin luminescence, antagonist mode; hits give low values. The gist of the method:
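Cells expressing the human receptor were seeded at 1500 cells/well, incubated overnight at 37 degrees C in 5% CO2, then exposed to library compounds with dopamine controls for 90 minutes at 37 degrees C before luminescent detection.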
A general note: Quantitative high-throughput screening tests each substance at several concentrations.
Consider `O=C(Nc1cc(F)ccc1F)c1ccc2c(=O)n3c(nc2c1)CCC3`, for which the max response, negative = inhibition is 8.55%.

As to `COC(=O)c1ccc2nc(-c3ccc(C)cc3)c(Cc3ccc(OC)cc3C)n2c1`, the max response, negative = inhibition is 0.363%.

With `CC1(Cc2ccccc2C#N)C(=O)Nc2ccc(-c3ccc4[nH]ccc4c3)cc21` (configuration not stated), the max response, negative = inhibition was -15.9%.

With `COc1ccccc1/C=C/C=N/n1c(-c2ccc(Cl)cc2Cl)n[nH]c1=S`, the max response, negative = inhibition is 13.4%.

With `C=CCC[C@H](CCCCC)OC(=O)/C=C/[C@H](O)[C@@H](O)C[C@@H](O)CC=C`, the max response, negative = inhibition is -8.69%.

Regarding `CN(C)CCNC(=O)c1ccc(-c2cn3c(-c4ccc(Oc5ccccc5)cc4)cnc3cn2)cc1`, the max response, negative = inhibition was -27.6%.

As to `Cc1cc(-c2n[nH]c(=S)n2/N=C/C(Br)=C/c2ccccc2)n[nH]1`, the max response, negative = inhibition is -70.4% (active).

Regarding `COc1cc2nnn(-c3ccncc3)c2cc1OC`, the max response, negative = inhibition was 28%.

Consider `CCOc1cc2[nH]c(=O)n(Cc3ccc(C(=O)NCCCN4CCCC4=O)cc3)c(=O)c2cc1OCC`, for which the max response, negative = inhibition was 6.17%.

Turning to `CC(Nc1nc(N2CCOCC2)nc2ccccc12)c1ccccc1` (configuration not stated), the max response, negative = inhibition was -1.04%.

Take `Cc1ccc(C(=O)NC2CCN(C(=O)N3CCOCC3)CC2)cc1`: the max response, negative = inhibition is 11.7%.

Turning to `Cc1ccccc1OCC(=O)Nc1ccc(N2CCN(C(=O)C(C)C)CC2)c(Cl)c1`, the max response, negative = inhibition is 26.3%.

For `COc1ccc(NS(=O)(=O)c2ccc(Oc3c(C#N)cccc3C#N)cc2)cc1`, the max response, negative = inhibition was 0.938%.

In the case of `N#CCCN(C(=S)Nc1ccc(Cl)c(Cl)c1)C1CCCCC1`, the max response, negative = inhibition was 2.54%.

For the compound `COc1ccc(C(C)C)cc1-c1ccc2nncn2c1`, the max response, negative = inhibition is -20%.

As for `CCOCCC(=O)Nc1ccc2c(c1)c(=O)n(C)n2-c1ccc2ccccc2c1`, the max response, negative = inhibition was -26.6%.

For the compound `Cc1ccc(NC(=O)c2ccc(CSc3ncnc4nc[nH]c34)cc2)c(C)c1`, the max response, negative = inhibition was -9.41%.

For the compound `C=CCN(CC=C)CCOc1ccccc1[N+](=O)[O-]`, the max response, negative = inhibition is -52.4% (active).

Consider `COc1ccc(CN2C(=O)C(CC(=O)NC3CCCCC3)CC(C(=O)N3CCOCC3)=C2C)cc1` (configuration not stated), for which the max response, negative = inhibition is -7.02%.

Consider `CC1(C(=O)NCC2CCOCC2)Cc2c(-c3cccc(C(N)=O)c3)ccnc2O1` (configuration not stated), for which the max response, negative = inhibition is -8.42%.

With `C/C=C(\C)C(=O)NCCN1C2=NC[C@H](Cc3ccc(O)cc3)N2C[C@@H]1Cc1ccc(OC)cc1`, the max response, negative = inhibition was -17.1%.

In the case of `COc1cc2[nH]c(=O)n(CCC(=O)NC3CCN(Cc4ccccc4)CC3)c(=O)c2cc1OC`, the max response, negative = inhibition is -7.24%.

Take `CCc1cccc(C)c1NC(=O)COC(=O)CNC(=O)c1cccs1`: the max response, negative = inhibition was 5.78%.

For the compound `OCCC#Cc1ccc(CN2CCN(Cc3ccsc3)C(CCO)C2)cc1` (configuration not stated), the max response, negative = inhibition was -22.9%.

As to `CN(CCO)C(=O)c1nc[nH]c1C(=O)N(C)Cc1ccccc1`, the max response, negative = inhibition is -16.2%.

In the case of `C#CCNC(=O)C[C@@H]1C[C@@]2(C(=O)OCC)CCCC=C2N(Cc2ccco2)C1=O`, the max response, negative = inhibition was 5.5%.

As to `Cc1cccc(CN2CCC(CNC(=O)Nc3ccc(F)c(Cl)c3)CC2)c1`, the max response, negative = inhibition is -60.2% (active).

As for `CCCCCNC(=O)C1C(=O)Nc2ccccc2C(=O)N1C(C)(C)C` (configuration not stated), the max response, negative = inhibition was -19.2%.

As for `Cc1ccc(C)c(C(O)c2ncc(-c3cccc4ccccc34)[nH]2)c1` (configuration not stated), the max response, negative = inhibition is -3.53%.

Regarding `O=CN1CCN(C2CC(=O)N(c3ccc4c(c3)OCO4)C2=O)CC1` (configuration not stated), the max response, negative = inhibition was -17.5%.

For the compound `CCc1cc(-c2nnn(CCC3COCCO3)c2CC)ccc1-c1cn(Cc2ccc3ccccc3c2)nn1` (configuration not stated), the max response, negative = inhibition is -10.8%.

In the case of `Cc1cccc(C(=O)NC(=S)N(C)C2CCCCC2)c1`, the max response, negative = inhibition was -4.93%.

Regarding `COc1ccc(C2=Nc3ccccc3NC(=O)C2N(C(=O)c2cc3ccccc3[nH]2)c2ccccc2)cc1` (configuration not stated), the max response, negative = inhibition is -13.2%.

With `N#CC1=C(N)C(C#N)(C#N)[C@H](c2ccsc2)[C@H]2COCC=C12`, the max response, negative = inhibition is -56% (active).

As to `CC[C@@H]1CC2=C(C(=O)OC(C)(C)O2)[C@@H](CC)O1`, the max response, negative = inhibition is 16.4%.

Regarding `CCCCc1ccc(S(=O)(=O)NC(=O)C2(C)CCN2C(=O)c2c(C)noc2C)cc1` (configuration not stated), the max response, negative = inhibition was 0%.

As for `CC1CCN(c2ccc([N+](=O)[O-])c(SCCO)c2)CC1`, the max response, negative = inhibition was -51.8% (active).

For `CC(=O)Nc1cnc(-c2ccc(O)cc2C)cn1`, the max response, negative = inhibition was 12.9%.

`CC(C)Oc1cc(F)ccc1-c1cc(C(=O)Nc2cccc(Cl)c2)[nH]n1`: the max response, negative = inhibition was 0%.

On to `CCc1ccc([C@@H]2CC(=O)[C@@H]3CN(S(=O)(=O)c4ccc(C)cc4)[C@H](c4ccc(Cl)cc4)C[C@@H]3N2S(=O)(=O)c2ccc(C)cc2)cc1`, for which the max response, negative = inhibition is 0%.

In the case of `O=C1CCC(C(=O)OCC(=O)Nc2ccc(OC(F)F)cc2)=NN1`, the max response, negative = inhibition is 12.8%.

In the case of `COc1ccc(-c2cc(C(F)(F)F)nc(S(C)(=O)=O)n2)cc1OC`, the max response, negative = inhibition is -72.7% (active).

Turning to `CCOC(=O)[C@]12CCCC=C1N(Cc1ccc(Cl)cc1Cl)C(=O)[C@H](CC(=O)N1CCCCC1)C2`, the max response, negative = inhibition is -25.8%.

Consider `CSC1=NN(c2ccccc2)CN(c2ccccc2)N1C`, for which the max response, negative = inhibition is -6.6%.

For `CC1(C(=O)Nc2cccc3cccnc23)CCN1C(=O)CCC1CCCC1` (configuration not stated), the max response, negative = inhibition is 0%.

Take `O=C(NCc1cccnc1)c1cc(C2CCCN(C(=O)CCCc3ccccc3)C2)on1` (configuration not stated): the max response, negative = inhibition was 33.8%.

Regarding `COc1ccccc1C(=O)Nc1ccc(NC(=O)c2ccco2)c(C)c1`, the max response, negative = inhibition is 2.58%.

For the compound `CCN(Cc1ccncc1)C(=S)Nc1ccccc1C`, the max response, negative = inhibition was 27.7%.

With `C[C@H]1CN([C@@H](C)CO)C(=O)CCCn2cc(nn2)CO[C@@H]1CN(C)S(=O)(=O)c1cccc(C#N)c1`, the max response, negative = inhibition is 14.4%.

With `O=C(O)c1ccccc1/C=N/Nc1ccc(S(=O)(=O)Nc2ccc(Cl)cc2)cc1[N+](=O)[O-]`, the max response, negative = inhibition was 6.67%.

Turning to `COc1ccccc1NC(=O)CN1CCN(S(=O)(=O)c2ccc(Br)cc2)CC1`, the max response, negative = inhibition was -9.35%.

`O=C(Cn1c(=O)sc2ccccc21)Nc1ccc2c(c1)OCCO2`: the max response, negative = inhibition is 7.52%.

For the compound `CCOC(=O)C1(C)CCCN(C(=O)c2ccc(N(C)C)cc2)C1` (configuration not stated), the max response, negative = inhibition is 3.97%.

For `NC(CSC(c1ccccc1)(c1ccccc1)c1ccc(-c2ccccc2)cc1)C(=O)O` (configuration not stated), the max response, negative = inhibition was 6.39%.

As to `O=C(Nc1ccccc1)Oc1cccc2cccnc12`, the max response, negative = inhibition is -27.7%.

Consider `COc1cccc(OCC(=O)NNC(=O)c2cnccn2)c1`, for which the max response, negative = inhibition is -0.611%.

Regarding `Cc1ccc(S(=O)(=O)Nc2nc3ccccc3nc2N2CCc3ccccc3C2)cc1`, the max response, negative = inhibition is -50.8% (active).

On to `O=S(=O)(c1ccccc1)c1nc(-c2ccccc2)oc1NCCCN1CCOCC1`, for which the max response, negative = inhibition was -64.3% (active).

As to `COc1ccc(C(CNC(=O)CSc2ccccc2)N2CCOCC2)cc1` (configuration not stated), the max response, negative = inhibition is 19.6%.

Regarding `COc1ccc(C(=O)O)cc1S(=O)(=O)NC1CCN(Cc2ccccc2)CC1`, the max response, negative = inhibition was 8.04%.

Consider `O=C(COC(=O)c1cccc(Cl)c1Cl)NC1CCCCCC1`, for which the max response, negative = inhibition was -13.8%.

Consider `CCCCN1CC(N2CCN(Cc3cccc(C)c3)CC2)CS1(=O)=O` (configuration not stated), for which the max response, negative = inhibition was 0.736%.

On to `Cc1ccc(NC(=O)CCN2CCc3ccccc3C2)cc1`, for which the max response, negative = inhibition is -94.8% (active).

Regarding `CCNC(=O)C1(C)CCN(Cc2ccc(C(=O)OCC)o2)C1` (configuration not stated), the max response, negative = inhibition is -10.7%.

As for `COc1ccc2c(c1)c(=Cc1ccc(N(C)C)cc1)c1cc(-c3ccccc3)[n+](C)n12`, the max response, negative = inhibition was -65.2% (active).

`O=C(Nc1ccc(F)c([N+](=O)[O-])c1)C1CC(=O)N(Cc2ccccc2)C1` (configuration not stated): the max response, negative = inhibition is 16.3%.

For the compound `O=C(Nc1cccc(Cl)c1)c1cc([N+](=O)[O-])ccc1N1CCN(CCO)CC1`, the max response, negative = inhibition is -13.4%.

`COc1ccc(NC(=O)C[C@H]2C(=O)N(CCc3ccccc3)C[C@@H]2C)cc1`: the max response, negative = inhibition is 1.09%.

As for `CN1CCN(C(=O)c2ccc(NC(=O)c3ccc(Br)o3)cc2)CC1`, the max response, negative = inhibition was 23.3%.

For the compound `N#Cc1cccc(NC(=O)c2cc(C3CCCCN3C(=O)CCc3ccccc3)on2)c1` (configuration not stated), the max response, negative = inhibition is -8.91%.

Turning to `Cn1c(C(=O)N2CCC(C(N)=O)CC2)cc2c(=O)n(C)c3ccccc3c21`, the max response, negative = inhibition is 0%.

For the compound `COc1ccc(CC(N)c2csc(NC(=O)Nc3ccc(C(C)C)cc3)n2)cc1` (configuration not stated), the max response, negative = inhibition was -12.1%.

As to `CC(=O)c1c(C)[nH]c(C(=O)NCc2ccc(C)cc2)c1C`, the max response, negative = inhibition was -6.75%.

Take `O=[N+]([O-])c1ccc(CN2CC(N3CC=CC3)CS2(=O)=O)cc1` (configuration not stated): the max response, negative = inhibition is 9.3%.

In the case of `S=c1[nH]nc(-c2cccs2)n1/N=C/c1cn(-c2ccccc2)nc1-c1ccc(Cl)cc1`, the max response, negative = inhibition was -16%.

With `Cn1cnc(S(=O)(=O)N2C[C@@H](O)COC[C@@H]3O[C@H](CC(=O)NC4CCC4)CC[C@H]32)c1`, the max response, negative = inhibition is 17.2%.

Take `Clc1cccc(-c2nc3nc4ccccc4nc3n2Cc2ccco2)c1`: the max response, negative = inhibition was -72.7% (active).

As to `CNC[C@H]1OCc2cnnn2CCCC(=O)N([C@H](C)CO)C[C@@H]1C`, the max response, negative = inhibition was 11.4%.

As for `COc1ccc(Br)cc1/C=N/Nc1ccc(S(=O)(=O)Nc2ccccc2C(=O)O)cc1[N+](=O)[O-]`, the max response, negative = inhibition was -66% (active).

Regarding `CC1CCC(NC(=O)CNC(=O)c2ccc3ccccc3c2)CC1` (configuration not stated), the max response, negative = inhibition is -70% (active).

As for `Fc1ccc(Cn2nnnc2C(c2cccs2)N2CCCCCC2)cc1` (configuration not stated), the max response, negative = inhibition is 10.3%.

For the compound `Cc1cc(OC(C)C(=O)NC2CC(C)(C)NC(C)(C)C2)c2c(C)cc(=O)oc2c1` (configuration not stated), the max response, negative = inhibition was 7.98%.

Turning to `C[C@H](NC(=O)CC[C@H]1O[C@@H](n2ccc(=O)[nH]c2=O)[C@H](O)[C@@H]1O)c1cccc2ccccc12`, the max response, negative = inhibition was -12.4%.

Regarding `CC1(C(=O)NS(=O)(=O)c2ccccc2)CCN1C(=O)c1ccccc1` (configuration not stated), the max response, negative = inhibition is 10.2%.

With `Cc1cccc(C)c1NC(=O)N1CC=C(n2c(=O)[nH]c3ccccc32)CC1`, the max response, negative = inhibition was 0%.

For the compound `CC(C)CCNc1nc(N2CCCC2)c2c(c1C#N)CCN(C)C2`, the max response, negative = inhibition was -65.7% (active).

Consider `COc1cccc(CNC(=O)[C@@H]2CCCN2C(=O)[C@@H]2CCCN2C(=O)c2ccccc2)c1`, for which the max response, negative = inhibition was -10.4%.

As for `CNC(=O)C(NC(=O)c1ccccc1)=C(C)C`, the max response, negative = inhibition was 0.178%.

For `CC(C)OCC(O)CN1CCN(C(c2ccccc2)c2ccccc2)CC1` (configuration not stated), the max response, negative = inhibition was -50.4% (active).

As for `CCCNC(=O)c1cc(C2CCCCN2S(=O)(=O)c2ccc(C#N)cc2)on1` (configuration not stated), the max response, negative = inhibition is 15.7%.

Turning to `O=[N+]([O-])c1ccccc1S(=O)(=O)Nc1cccc2cccnc12`, the max response, negative = inhibition is -72% (active).

In the case of `CN(C)C(=O)c1cccc(-c2cnc3c(NC=O)cc(-c4ccc(C(=O)N5CCOCC5)cc4)cn23)c1`, the max response, negative = inhibition is -15.4%.

Source of the values: PubChem BioAssay AID652054 (National Center for Advancing Translational Sciences (NCATS), 2013).
